# PubChem BioAssay (NCATS)
# Values without a mark were called inactive. Results filed as inconclusive are left out. The source made the active and inactive calls. The call rests on the fitted dose curve; in most records, active means well fitted curve in the direction sought with a large enough effect; inconclusive means small, poorly fitted or top-dose-only effect, or another doubt; inactive means no such curve, though single readings can be large; an effect the other way counts as inactive or inconclusive.
# System: not listed separately
# Experiment: Cellular Toxicity (caspase-3) NIH 3T3 (AID 666);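 further: caspase signal read after 16 h compound exposure; 0% = DMSO basal and 100% = 100 µM tamoxifen stimulation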
# Conditions: NIH 3T3 caspase-3 activation, apoptosis/toxicity; series mostly up to 92.2 µM; caspase-3 activation: at the top concentration
# Outline: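 Mouse NIH 3T3 fibroblasts (1000 cells/well) were treated with compound for 16 hr at 37°C in complete medium; caspase-3/7 activity was read by Caspase-Glo luminescence. Normalized to DMSO and 100 uM tamoxifen; AC50 from Hill fits.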
row,SMILES,caspase-3 activation [%]
1,C=CC(=O)OCC(CC)CCCC (stereo not given),-0.0452
2,CC(C#N)CCC#N (stereo not given),2.93

# System: not listed separately
# Experiment: Cellular Toxicity (caspase-3) Renal Proximal Tubule (AID 667);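 further: cells exposed to compound for 16 hours at 37 °C before detection; 0% = DMSO basal and 100% = 10 µM staurosporine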
# Conditions: renal proximal tubule cells; series mostly up to 91.7 µM; caspase-3 activation: at the top concentration
# Outline: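 AC50 derived by standard Hill fit of concentration-response data, normalized between DMSO basal and 10 uM staurosporine as 100% stimulation. Cells: primary rat kidney proximal tubule, 16 h treatment at 37 °C.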
row,SMILES,caspase-3 activation
1,CCC/C=N/O,2.9%
2,Nc1cccc2ccccc12,-1.7%
3,Cc1cnc[nH]1,2.7%
4,CN(C)N=O,2.28%
5,COc1c(C(C)(C)C)cc([N+](=O)[O-])c(C)c1[N+](=O)[O-],-3.16% [at 91.7 µM]
6,C=C(Cl)CCl,2.44%
7,ClCCOCOCCCl,3.83%
8,CC(C)(Cl)[N+](=O)[O-],5.46%
9,Cl/C=C/Cl,-5.62%
10,CCCCOCC1CO1 (stereo not given),-6.42%
11,O=C(O)c1cccc(Cl)c1,-2.81%
12,Brc1cccc(-c2ccccc2)c1,3.14%
13,Oc1c(Cl)cccc1Cl,-1.85%
14,ClCCOCCCl,-5.54%
15,Cl/C=C\Cl,-4.65%
16,c1ccc2c(c1)CCNC2,-4.6%

row,SMILES,caspase-3 activation
1,CCBr,-3.49%
2,O=[N+]([O-])c1ccc(Cl)c(Cl)c1Cl,6.65%
3,N#CCCC#N,0.704%
4,Cc1ccccc1[N+](=O)[O-],1.92%
5,OCCBr,-7.21%
6,C=CC(=O)OCCN(C)C,6.83%
7,CC(C)(C)C(O)(CCc1ccc(Cl)cc1)Cn1cncn1 (stereo not given),8.16%
8,N#CCCCCC#N,6.27%
9,CN=C=O,0.63%
10,c1ccc(C2CO2)cc1 (stereo not given),7.41%
11,CCCCCC[N+](=O)[O-],1.06%
12,OCC(Cl)CCl (stereo not given),-2.87% [at 91.7 µM]
13,Nc1ccc(Cl)c(Cl)c1,-13.6%
14,CC(=O)[O-].CC(=O)[O-].CC(=O)[O-].[Cr+3],-7.59%
15,C=CC(=O)OCC(CC)CCCC (stereo not given),0.425%

# Biological target: Cytochrome P450 3A4 (Homo sapiens) (UniProt P08684)
# Sequence (P08684 whole entry, looked up): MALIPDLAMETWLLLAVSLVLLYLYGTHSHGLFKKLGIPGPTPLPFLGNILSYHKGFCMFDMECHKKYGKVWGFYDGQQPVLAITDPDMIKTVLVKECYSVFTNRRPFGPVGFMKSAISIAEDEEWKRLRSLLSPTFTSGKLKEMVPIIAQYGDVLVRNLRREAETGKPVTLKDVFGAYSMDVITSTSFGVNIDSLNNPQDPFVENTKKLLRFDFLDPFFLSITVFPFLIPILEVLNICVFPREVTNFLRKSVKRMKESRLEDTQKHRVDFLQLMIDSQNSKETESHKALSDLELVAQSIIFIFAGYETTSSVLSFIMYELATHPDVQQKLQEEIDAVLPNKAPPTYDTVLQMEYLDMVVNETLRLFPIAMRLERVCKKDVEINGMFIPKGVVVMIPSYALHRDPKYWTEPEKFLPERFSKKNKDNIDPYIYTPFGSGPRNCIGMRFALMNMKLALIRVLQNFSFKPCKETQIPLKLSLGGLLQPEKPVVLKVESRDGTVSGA
# Experiment: qHTS Assay for Inhibitors and Substrates of Cytochrome P450 3A4 (AID 884); further: nearly all actives have a fitted effect of over 50% in size; further: potency means the concentration at half of the fitted maximal effect; on activity change, negative = inhibition: on the % scale 0 is the no-effect control and ±100 the full control effect
# Conditions: recombinant CYP3A4, Luciferin-PPXE luminescence; series mostly up to 57.1 µM; activity change, negative = inhibition: at the top concentration
# Outline: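 20 nM human CYP3A4 with 25 uM Luciferin-PPXE (at KM) in 200 mM KPO4, preincubated 10 min with compound; NADPH regeneration started a 60 min RT reaction. Luciferin detected by luminescence, normalized to 57 uM ketoconazole as full inhibition.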
SMILES,"activity change, negative = inhibition [%]",Potency
Oc1cccc(Cl)c1Cl,-9.87,
CCC/C=N/O,0.4,
Cc1cnc[nH]1,-29.8,
CN(C)N=O,-9.54,
COc1c(C(C)(C)C)cc([N+](=O)[O-])c(C)c1[N+](=O)[O-],-24.8,
C=C(Cl)CCl,-3.58,
ClCCOCOCCCl,-6.03,
CC12CC1(C)C(=O)N(c1cc(Cl)cc(Cl)c1)C2=O (stereo not given),-15.6,
CC(C)(Cl)[N+](=O)[O-],-6.25,
Cl/C=C/Cl,3.78,
CCCCOCC1CO1 (stereo not given),-8.48,
O=C(O)c1cccc(Cl)c1,-1.99,
C1CC2OC2CC1C1CO1 (stereo not given),-18.4,
Brc1cccc(-c2ccccc2)c1,-1.98,
Oc1c(Cl)cccc1Cl,9.99,
ClCCOCCCl,-12,
CCNCC,3.7,
CC(C)C#N,-7.74,
Cl/C=C\Cl,-7.62,

SMILES,"activity change, negative = inhibition [%]",Potency
c1ccc2c(c1)CCNC2,-20.4,
CCBr,-25.8,
O=[N+]([O-])c1ccc(Cl)c(Cl)c1Cl,-9.56,
N#CCCC#N,-9.21,
Cc1ccccc1[N+](=O)[O-],-5.39,
OCCBr,0.389,
C=CC(=O)OCCN(C)C,-4.02,
CC(C)(C)C(O)(CCc1ccc(Cl)cc1)Cn1cncn1 (stereo not given),,0.501 µM (active)
N#CCCCCC#N,1.98,
CN=C=O,-24.3,
c1ccc(C2CO2)cc1 (stereo not given),-6.64,
CCCCCC[N+](=O)[O-],-5.26,
OCC(Cl)CCl (stereo not given),-9.62,
COc1ccc(C=O)cc1,-15.8,
CC(=O)[O-].CC(=O)[O-].CC(=O)[O-].[Cr+3],-7.72,
CC(=O)CCC(C)=O,-11.5,
C=CC(=O)OCC(CC)CCCC (stereo not given),-12.6,
CC(C#N)CCC#N (stereo not given),-1.59,
